Only some compounds are listed: those with a hit (about 5% of all), similar ones and a draw of the others.
USP2a inhib – qHTS Assay for Inhibitors of Ubiquitin-specific Protease USP2a. Ubiquitin carboxyl-terminal hydrolase 2 (Homo sapiens), O75604. USP2a enzymatic assay, qHTS inhibition. Potency, µM (highest dose often 38.3 µM), usual class: inhibitors. hit rate 0.1% among 60,000; further: nearly all actives have a fitted effect of over 60% in size
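Coupled readout: USP2-cleaved Ub-PLA2 (20nM final) turns over NBD C6-HPC (20uM final), Ex 460nm/Em 535nm after 2.5 h, time-zero read flagging artifacts. Enzyme (20nM final, pH 8.0 Tris) given 30 min RT with compound first; NEM defines full inhibition.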
TSHR agonist – qHTS Assay for Agonists of the Thyroid Stimulating Hormone Receptor | HEK293-CNG-TSHR cells (CNG channel as cAMP sensor), membrane potential dye, cAMP | Potency, µM (series often up to 57.1 µM), usual class: activators | hit rate 0.48% among 73,000 | AID 926, 2007; active means well fitted activation curve with a large enough effect in the main read-out, with a control signal flat, not every such curve was filed as active; inconclusive means small, poorly fitted or top-dose-only effect, or a change in a side signal; inactive means no such curve, though single readings can be large or run the other way; reference of the percent scale not stated here;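 further: the control signal comes from parental cells without the receptor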
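HEK 293 cells stably expressing TSHR and a cAMP-gated CNG channel; parental CNG-only cells as counterscreen. Cells preloaded 60 min with membrane potential dye plus 100 uM RO 20-1724, then compound 30 min; fluorescence read at 590 nm.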
Casp7 inh – qHTS Assay for Allosteric/Competitive Inhibitors of Caspase-7 | AID 889, 2007 | hit rate 0.02% among 75,000 | Potency, µM (series often up to 57.5 µM), usual class: inhibitors | P55210 | recombinant caspase-7, Ac-DEVD-AFC fluorescence rate; active means well fitted inhibition curve with a large enough effect in the main read-out, with a control signal flat, not every such curve was filed as active; inconclusive means small, poorly fitted or top-dose-only effect, or a change in a side signal
HEK293 cAMP ctrl – qHTS Assay for Agonists of the Thyroid Stimulating Hormone Receptor: Activators of Intracellular cAMP Concentrations in Parental HEK 293; parental HEK293 CNG cAMP sensor, membrane potential fluorescence; Potency, µM (titrated, usually from 57.1 µM), actives largely listed as activators; hit rate 2.5% among 73,000; further: nearly all actives have a fitted effect of over 55% in size
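Parental HEK 293 cells stably expressing a cAMP-gated CNG channel were loaded with membrane potential dye containing 100 uM RO 20-1724 for 60 min. Compound added for 30 min; depolarization read as fluorescence intensity at 590 nm.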
Casp1 inh – qHTS Assay for Allosteric/Competitive Inhibitors of Caspase-1 | P29466 | Caspase-1 enzyme, Ac-WEHD-AFC fluorogenic rate | Potency, µM (highest dose often 57.5 µM), most hits filed as inhibitors | hit rate 0.03% among 75,000 | AID 900, 2007
CRE-bla Fsk – Cell signaling CRE-BLA (Fsk stim). CHO CRE-bla reporter (cAMP response element driving beta-lactamase), forskolin EC10, beta-lactamase ratio. AID 662, 2007. hit rate 2.5% among 71,000. Potency, µM (series often up to 38.2 µM), usual class: activators; active means well fitted activation curve with a large enough effect in the signal ratio, with a control signal flat, not every such curve was filed as active; inconclusive means small, poorly fitted or top-dose-only effect, or effect the other way, or a change in a side signal; the % refers to the signal ratio
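The 460nm/530nm emission ratio after CCF4 loading defined %Activity, from which AC50 values were obtained. CRE-bla CHO cells received compound dilution series together with an EC10 level of NKH 477 for 3 hours at 37 degrees Celsius.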
Large screens that a line does not name were inactive. Unless noted, the call rests on the fitted dose curve; in most records, active means well fitted curve in the direction sought with a large enough effect; inconclusive means small, poorly fitted or top-dose-only effect, or another doubt; inactive means no such curve, though single readings can be large; an effect the other way counts as inactive or inconclusive.

Cc1cccc(OCc2nnc(SCC(=O)c3ccccc3)o2)c1	TSHR agonist inconclusive, HEK293 cAMP ctrl 3.98µM
NC(=O)SCC(=O)Nc1ccc2ncccc2c1	TSHR agonist inconclusive, CRE-bla Fsk inconclusive (no result: USP2a inhib)
COC(=O)C1=C(C)NC2=C(C(=O)CCC2)C1c1cccs1 (stereo unspecified)	none
Cc1c(C)c2c(c(C)c1O)CC[C@@](C)(CCC[C@@H](C)CCC[C@@H](C)CCCC(C)C)O2	USP2a inhib 7.9µM
CCOC(=O)c1cnc(-n2cc(C)cn2)nc1NCc1ccc2c(c1)OCO2	TSHR agonist inconclusive, HEK293 cAMP ctrl inconclusive, CRE-bla Fsk 2.5µM
CCCC(=O)Nc1ccccc1NC(=O)C1CCCCC1	none
CCCc1cc(C(=O)NC2CCCCC2)no1	none (no result: USP2a inhib)
Cc1ccccc1-n1nnnc1SCc1csc(-c2ccccc2)n1	TSHR agonist inconclusive, HEK293 cAMP ctrl 3.16µM
CC(C)C[C@H](N)C(=O)O	none (no result: USP2a inhib)
COC(=O)c1cc(OC)c(OC)cc1NC(=O)c1ccccc1	CRE-bla Fsk 0.398µM
O=C(O)CCCn1nc(-c2ccccc2)c2ccccc21	TSHR agonist inconclusive, HEK293 cAMP ctrl 0.159µM (no result: USP2a inhib)
CCN(CC)S(=O)(=O)c1cccc(-c2nnc(SC(C)C#N)n2Cc2ccccc2)c1 (stereo unspecified)	TSHR agonist inconclusive, HEK293 cAMP ctrl 25µM
c1csc(CNc2nc(-c3ccoc3)nc3ccccc23)c1	none
CCOC(=O)c1c(C2CCN(C(=O)OCC)CC2)nc2ccccn12	TSHR agonist inconclusive, HEK293 cAMP ctrl 0.316µM, CRE-bla Fsk inconclusive (no result: USP2a inhib)
COc1cc2c(cc1OC)-c1cc(=Nc3c(C)cc(C)cc3C)n(C)c(=O)n1CC2	TSHR agonist inconclusive, HEK293 cAMP ctrl inconclusive, CRE-bla Fsk 2.5µM
Cc1ccc(S(=O)(=O)N2CCN(C(=O)CN3CCOCC3)C2c2ccccc2)cc1 (stereo unspecified)	TSHR agonist inconclusive, HEK293 cAMP ctrl 20µM
C=CCn1c(=O)c2ccccc2n2c(SCC(=O)c3ccccc3)nnc12	TSHR agonist inconclusive, HEK293 cAMP ctrl inconclusive
COc1ccc(C2C(C(=O)Nc3cc(C)on3)c3ccccc3C(=O)N2C)cc1 (stereo unspecified)	TSHR agonist inconclusive, HEK293 cAMP ctrl inconclusive, CRE-bla Fsk inconclusive
CCOC(=O)C1=C(N)OC2=C(C(=O)CC(C)(C)C2)C1c1ccoc1 (stereo unspecified)	TSHR agonist inconclusive, HEK293 cAMP ctrl 12.6µM
NCCc1nc(-c2nc(C(=O)O)cs2)cs1	none (no result: USP2a inhib)
Cc1ccc(-c2cc(C(F)F)n3ncc(C(=O)N4CCN(c5ccccn5)CC4)c3n2)cc1	TSHR agonist inconclusive, Casp7 inh inconclusive, HEK293 cAMP ctrl 32µM, Casp1 inh inconclusive (no result: USP2a inhib)
CN(c1ccc(OCc2nnc(-c3ccccc3)o2)cc1)S(=O)(=O)c1ccccc1	TSHR agonist inconclusive, HEK293 cAMP ctrl 15.8µM, CRE-bla Fsk inconclusive
Cc1cc(N2CCN(c3ccccn3)CC2)n2c(nc3ccccc32)c1C#N	TSHR agonist inconclusive, HEK293 cAMP ctrl 2µM, CRE-bla Fsk inconclusive
CC(=O)c1c(C(C)=O)c(C)n(NC(=O)c2ccccc2O)c1C	none
O=c1oc2c(CN3CCOCC3)c(O)c(Cl)cc2c2c1CCC2	Casp7 inh inconclusive, CRE-bla Fsk inconclusive (no result: Casp1 inh)
COC(=O)C1C(=O)CC(C)(O)C(C(=O)OC)C1/C=C/c1ccccc1 (stereo unspecified)	none (no result: USP2a inhib, CRE-bla Fsk)
C=CCn1c(=O)c2ccccc2n2c(SCc3nc(N)nc(Nc4ccccc4C)n3)nnc12	CRE-bla Fsk 7.9µM
CCOC(=O)c1cc(-c2ccco2)nc2c1c(C)nn2-c1ccccc1	TSHR agonist 3.16µM, CRE-bla Fsk inconclusive
O=C1C2=CC[C@H]3C(=O)N(Cc4ccc5c(c4)OCO5)C(=O)[C@@H]3[C@@H]2[C@H](O)[C@@H]2O[C@H]12	none (no result: USP2a inhib, CRE-bla Fsk)
Cc1ccc(S(=O)(=O)Cn2nnnc2C(CC(C)C)N2CCN(c3ccc(F)cc3)CC2)cc1 (stereo unspecified)	none
NN(CC(=O)O)CC(=O)O	none (no result: USP2a inhib)
Cc1cc(-c2cccnc2)c(C#N)c(SCC#N)n1	TSHR agonist inconclusive, HEK293 cAMP ctrl inconclusive, CRE-bla Fsk 12.6µM
CN(C)c1ccc(-c2nc(Nc3ccncc3)c3ccccc3n2)cc1	USP2a inhib inconclusive, TSHR agonist inconclusive, CRE-bla Fsk 1.26µM
CN1CCN(c2ccc(Cl)cc2NC(=O)c2cccc(S(=O)(=O)N(C)C)c2)CC1	CRE-bla Fsk 5.01µM
Nn1c(SCc2cn3ccsc3n2)nnc1-c1ccncc1	CRE-bla Fsk inconclusive
CCCN(CCC)S(=O)(=O)c1cccc(C(=O)Nc2ccc3c(c2)OCO3)c1	TSHR agonist inconclusive, HEK293 cAMP ctrl 16µM
